In the library only some 12% were active in any assay of this set; here they are far more common.
G9a block – qHTS Assay for Inhibitors of Histone Lysine Methyltransferase G9a. Histone-lysine N-methyltransferase EHMT2 (Homo sapiens), Q96KQ7. Potency, µM (highest dose often 102 µM), actives largely listed as inhibitors. actives 8.8% (n = 350,000). G9a H3K9 monomethylation, AlphaScreen, 2 h; note: nearly all actives have a fitted effect of over 75% in size
Target sequence (Q96KQ7 913-1193 limits assumed): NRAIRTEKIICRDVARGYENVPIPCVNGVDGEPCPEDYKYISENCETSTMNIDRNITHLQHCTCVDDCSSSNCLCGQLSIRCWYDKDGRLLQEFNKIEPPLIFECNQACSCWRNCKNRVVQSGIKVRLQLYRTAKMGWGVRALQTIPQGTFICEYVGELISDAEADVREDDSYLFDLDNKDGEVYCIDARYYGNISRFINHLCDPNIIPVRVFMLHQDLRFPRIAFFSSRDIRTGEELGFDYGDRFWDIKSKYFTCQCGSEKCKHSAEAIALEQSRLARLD
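Chemiluminescent proximity detection of H3K9 monomethylation, read after 10 min bead incubation in the dark. Reaction: 20 nM G9a, 500 nM biotin-H3K9 peptide, 20 uM SAM cofactor, 2 h, room temperature, following 15 min enzyme-compound preincubation.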
JMJD2A Tudor inh – qHTS Assay for Inhibitors of JMJD2A-Tudor Domain | Lysine-specific demethylase 4A (Homo sapiens), O75164 | AlphaScreen JMJD2A-Tudor / H3K4me3 peptide binding | Potency, µM (top dose mostly 114 µM), most hits filed as inhibitors | actives 4.4% (n = 390,000) | AID 504339, 2011; note: nearly all actives have a fitted effect of over 50% in size
HP1b binding inh – HTS for Inhibitors of HP1-beta Chromodomain Interactions with Methylated Histone Tails; AID 540317, 2011; Potency, µM (top dose mostly 114 µM), actives largely listed as inhibitors; actives 0.56% (n = 390,000); AlphaScreen HP1-beta / biotin-H3K9me3 peptide binding; note: nearly all actives have a fitted effect of over 70% in size
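Compound inhibition of the preformed complex between 50 nM HP1-beta and 50 nM biotinylated H3K9me3 peptide was read by AlphaScreen. Buffer was PBS pH 7.4 with 0.01% Tween-20. Incubations ran 30 min at room temperature, with 10 ug/mL donor/acceptor beads.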
PI5P4K alpha inh – qHTS for Inhibitors of phosphatidylinositol 5-phosphate 4-kinase (PI5P4K) | max response, % | PI5P4Kalpha enzyme, ADP-Glo luminescence, 60 min; active compounds read low | Phosphatidylinositol 5-phosphate 4-kinase type-2 alpha (Homo sapiens), P48426 | actives 1.2% (n = 330,000); active = max response of -50% or lower; inconclusive = between -30% and -50%; inactive = -30% or higher; note: value at the top dose of about 77 µM
Target sequence (P48426 whole entry, looked up): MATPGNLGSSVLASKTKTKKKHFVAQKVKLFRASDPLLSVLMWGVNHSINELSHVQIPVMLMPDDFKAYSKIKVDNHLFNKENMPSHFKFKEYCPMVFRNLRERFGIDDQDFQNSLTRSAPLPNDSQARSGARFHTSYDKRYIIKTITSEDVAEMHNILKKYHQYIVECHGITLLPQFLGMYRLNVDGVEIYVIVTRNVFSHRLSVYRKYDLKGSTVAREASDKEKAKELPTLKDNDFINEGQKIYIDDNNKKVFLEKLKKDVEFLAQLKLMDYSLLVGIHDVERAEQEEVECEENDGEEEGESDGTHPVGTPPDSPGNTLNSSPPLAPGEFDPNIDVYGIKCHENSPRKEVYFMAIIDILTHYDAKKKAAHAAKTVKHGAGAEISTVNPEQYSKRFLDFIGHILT
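Compounds were pin-transferred onto PI5P4Kalpha and substrate in HEPES pH 7.4 buffer with EGTA, CHAPS and 5% DMSO. ATP (5 microM final) started the reaction, which ran 60 minutes at room temperature before ADP-Glo detection.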
PLK1 PBD inh – qHTS for Inhibitors of PLK1-PDB (polo-like kinase 1 - polo-box domain): Primary Screen. Potency, µM, hits mostly inhibitors. Plk1 PBD binding of FITC phosphopeptide, fluorescence polarization. Serine/threonine-protein kinase PLK1 (Homo sapiens), P53350. AID 720504, 2013. actives 2.8% (n = 360,000); note: series mostly up to about 57 µM; nearly all actives have a fitted effect of over 65% in size
BAZ2B block – qHTS Assay for Inhibitors of BAZ2B. Bromodomain adjacent to zinc finger domain protein 2B (Homo sapiens), Q9UIF8. AlphaScreen BAZ2B-H3K14Ac peptide displacement. Potency, µM (titrated, usually from 114 µM), most hits filed as inhibitors. actives 4.4% (n = 360,000); note: nearly all actives have a fitted effect of over 60% in size
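BAZ2B (50 nM) with biotin-H3(5-23)K14Ac peptide (50 nM) in PBS pH 7.4, 0.01% Tween-20, preformed 30 min, then compound 30 min at room temperature; top concentration 110uM. AlphaScreen streptavidin donor/nickel chelate acceptor beads (10 ug/mL final), 20 min dark, signal read.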
Hits are given with their value; . = inactive; ? = inconclusive; / = not tested or not shown; ! = repeats disagree; [ ] = dose if it differs, or a comment. Unless noted, calls come from the whole dose curve; as a rule, active = well fitted curve in the direction sought with a large enough effect; inconclusive = small, poorly fitted or top-dose-only effect, or another doubt; inactive = no such curve, though single readings can be large; an effect the other way counts as inactive or inconclusive.

SMILES | G9a block | JMJD2A Tudor inh | HP1b binding inh | PI5P4K alpha inh | PLK1 PBD inh | BAZ2B block
CCCN(CCC)CCc1ccc(O)c(O)c1 | 20µM! | / | / | / | / | /
Cc1cc(SCC(=O)N/N=C/c2ccco2)nc2ccccc12 | / | . | . | . | . | ?
Fc1ccc(C(OCCN2CCCC2)c2ccc(F)cc2)cc1 | . | . | . | . | . | .
CCC(CC)N1CCN(Cc2nc3ccccc3c(=O)n2-c2ccc(F)cc2)CC1 | . | . | . | . | . | .
O=C1NC(=O)C(=C/C=C/c2coc3ccc(Br)cc3c2=O)C(=O)N1 | 8.91µM | / | / | / | / | .
CN(C)/C=c1\sc2c(C#N)cc(C(=O)c3ccc(Br)cc3)n2c1=O | .[12.7 µM] | .[11.4 µM] | . | . | . | .
O=[N+]([O-])c1ccc(NCc2ccccc2)c2nonc12 | . | . | . | . | 0.84µM | .
Cn1c(O)c(C(=N)COc2ccccc2)c(=O)n(C)c1=O | .[0.0925 µM] | . | . | / | . | .
COC(=O)Cn1cc(C=C2C(=O)N(C)C(=O)N(C)C2=O)c2ccccc21 | / | . | . | . | ? | .
CCOP(=O)(c1ccccc1)C(O)c1ccc(F)cc1 (stereo unspecified) | 0.631µM | . | . | . | . | .
Nc1ccc(CCN2CCN(c3cccc(C(F)(F)F)c3)CC2)cc1 | 40µM | ? | . | . | . | /
NCC(CS(=O)(=O)O)c1ccc(Cl)cc1 (stereo unspecified) | . | / | / | / | / | /
N=C1/C(=C\c2ccc(OC(=O)c3ccccc3Cl)cc2)C(=O)N=C2SC(N3CCOCC3)=NN12 | . | 50µM | . | -67 | 30µM | 45µM
O=c1[nH]c(=O)n(Cc2ccc(F)cc2)c(O)c1/C=N/Nc1ccccc1 | 10µM | . | . | ? | . | .
CN1CCC(c2c[nH]c3ccc(O)cc23)CC1 | 12.6µM! | . | . | . | . | /
CCN(CC)c1ccc(N=Cc2c(O)n(-c3ccc(OC)cc3)c(=O)[nH]c2=O)cc1 | 50µM | . | . | . | ? | .
CCCc1nnc(NC(=O)CCC(=O)N2CCN(CCOC(c3ccccc3)c3ccccc3)CC2)s1 | . | . | . | . | . | .
COc1ccc(-n2c(/C=C3\C(=O)Nc4ccccc43)nc3ccccc3c2=O)cc1 | . | . | . | . | . | .
CCC1(CC)C(=O)NC(=O)NC1=O | . | / | / | / | / | /
CC1=C(O)C(=O)C=C2C1=CC=C1C2(C)CCC2(C)C3CC(C)(C(=O)O)CCC3(C)CCC12C (stereo unspecified) | / | 20µM | ? | -72 | 2.1µM | /
CC1(C)OC(c2ccccc2)=C/C(=C/C=C2C(=O)NC(=S)NC2=O)O1 | 10µM | ? | 11.2µM | ? | . | 10µM
CCN(CC)CCOC(=O)C(C)(c1ccccc1)c1ccccc1 | .[12.7 µM] | / | / | / | / | /
O=C(Nc1ccc2c(c1)OCO2)c1cccn(Cc2ccc(F)cc2)c1=O | ? | . | . | / | / | ?
Cc1cccc(N2C(=O)NC(=O)/C(=C\c3cc(C)n(-c4sc5c(c4C#N)CCCC5)c3C)C2=O)c1C | 16µM | ? | . | . | 0.75µM | ?
Cc1cc(/C=C2\C(=O)NC(=O)N(c3ccc(F)cc3)C2=O)c(C)n1-c1cccc(C(=O)O)c1 | 35.5µM | . | . | -50.3 | 16.8µM | .
SMILES | G9a block | JMJD2A Tudor inh | HP1b binding inh | PI5P4K alpha inh | PLK1 PBD inh | BAZ2B block
CN1C(=O)N(C)C(=O)C2(Cc3ccccc3N3CCOCC32)C1=O (stereo unspecified) | .[12.7 µM] | . | . | . | . | .
CCOc1ccc(C(C)=O)cc1Cc1c(O)[nH]c(=S)[nH]c1=O | / | 89.1µM | ? | ? | 29.9µM | .
O=c1[nH]c(=O)n(-c2ccc(F)cc2)c(O)c1/C=C1\C=Nc2ccccc21 | . | . | . | . | . | .
COc1cc(C2c3cc4c(c(O)c3CC3COC(=O)C32)OCO4)cc(OC)c1O (stereo unspecified) | / | . | . | / | / | /
O=C(NCCSc1c(-c2ccccc2)[nH]c2ccccc12)c1ccc(S(=O)(=O)N2CCOCC2)cc1 | ? | . | . | / | / | .
C/C(=N\NC(N)=O)c1c(O)n(C)c(=O)n(C)c1=O | ? | 40µM | . | . | 30µM | /
Cn1c(O)c(C(=O)c2ccccc2Cl)c(=O)n(C)c1=O | ? | 89µM | . | . | . | /
CC(=O)Nc1ccc(NC(=O)Oc2ccccc2)cc1 | ? | . | . | / | . | .
CCS(=O)(=O)C1=NN2C(=N)/C(=C\c3ccc(OC(=O)c4ccco4)cc3)C(=O)N=C2S1 | 40µM | . | . | . | ? | ?
COc1cc(C=C(C#N)C#N)cc(O)c1O | 2.5µM | / | / | / | / | /
COc1ccccc1C1Nc2ccccc2-n2c(-c3ccccc3)c3c(=O)n(C)c(=O)n(C)c3c21 (stereo unspecified) | ? | . | . | / | / | .
CCCN1CCc2cc(O)cc3c2[C@H]1Cc1ccc(O)c(O)c1-3 | 1.12µM | 12.6µM | 11.2µM | ? | . | /
O=C(c1ccccc1)N1CCC2(CC1)OCCO2 | / | . | . | . | . | .
CC(C)(C)c1cc(C=C(C#N)C#N)cc(C(C)(C)C)c1O | 13µM | . | . | . | . | ?
COc1cc2c(cc1O)C[C@H]1c3c(cc(O)c(OC)c3-2)CCN1C | . | . | . | . | . | .
N#Cc1ccc(NC(=S)N2Cc3ccccc3-n3nncc3C2)cc1 | / | / | / | . | . | /
CC(=O)[C@H]1CC[C@H]2[C@@H]3CC[C@H]4C[C@](C)(O)CC[C@]4(C)[C@H]3CC[C@]12C | 7.9µM! | / | / | / | / | /
COc1ccc(/C=N/N=C(/N)N[N+](=O)[O-])c(OC)c1 | . | . | . | . | . | .
c1ccc(CNCCc2c[nH]c3ccccc23)cc1 | . | . | . | . | . | ?
Cc1ccc(NC(=O)OC(C)CNC(=O)Oc2cccc(C)c2)cc1 (stereo unspecified) | . | . | . | . | . | ?
Cc1oc2cc3oc(=O)c(CCC(=O)N4CCCCC4)c(C)c3cc2c1C | . | . | . | / | / | .
Ic1ccccc1CNC1C2CCN(CC2)C1C(c1ccccc1)c1ccccc1 (stereo unspecified) | 2µM | / | / | / | / | /
COc1cc(CNCCc2c[nH]c3ccccc23)cc(OC)c1 | 31.6µM | 3.55µM | ? | . | . | 50.1µM
Cc1ccc2c(CN3CC=C(c4ccccc4)CC3)cc(=O)oc2c1C | 50.1µM | . | . | . | . | .

Compound activity (PubChem)
